For the assay, the system named is Chordin-like protein 2 (CHRDL2). The assay is described as follows: compounds binding chordin-like 2 – biochemical, small-molecule microarray, 635 nm fluorescence, primary screen (AID 1126).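 Also: printed compound slides probed with Chrdl2 protein at 4 µg/mL for 1 h at 4 C; score merges 667 nm emission intensity with signal to noise over three replicate slides.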 The following applies: fluorescence 635 nm, higher = more signal.
`CCCC=C(CCC)[C@@H](NS(=O)(=O)c1ccc(-c2ccccc2)cc1)c1ccc(C(=O)OC)cc1` displayed a composite z-score of -0.705.

On to `COc1ccc([Si](C)(C)[C@@H]2[C@@H](CC(=O)N(CCO)Cc3ccccc3)O[C@]3(C(=O)N(Cc4cccc(N5CCC5=O)c4)c4ccccc43)[C@H]2C)cc1`, for which the composite z-score came to 0.9.

For the compound `CCC1=C2CN(Cc3ccccc3Br)[C@@H]([C@@H](O)Cc3ccccc3)C2C=CCC1` (stereo partly specified), the composite z-score was determined as 0.611.

With `CO[C@H]1COC(=O)[C@H](C)COC(=O)[C@H](Cc2ccccc2)NC(=O)CC=C[C@H]1C`, the composite z-score amounted to 1.53.

Compound `Cc1ccc(S[C@]2(C(=O)NC3CC3)CC(=O)N(Cc3cc(C(F)(F)F)cc(C(F)(F)F)c3)[C@@H]2c2ccc(CO)cc2)cc1` registered a composite z-score of 0.115.

Turning to `CCCC[C@@H]1C[C@H]1[C@@H](NC(=O)c1cccs1)c1ccc(Cl)cc1`, the composite z-score is -1.66.

In turn, `COC(=O)C(CC#Cc1ccc2c(c1)[C@]1(C(=O)N2)[C@H](C(=O)N2CCCCCCC2)[C@H]2C(=O)O[C@H](c3ccccc3)[C@H](c3ccccc3)N2[C@@H]1c1ccc(O)cc1)C(=O)OC` gave a composite z-score of -1.32.

Consider `CC(C)N1CC=CC23O[C@@H]4/C=C\CCCOC(=O)C4[C@H]2C(=O)N(CCO)[C@@H]3C1=O` (stereo partly specified), for which the composite z-score was -1.4.

The compound `O=C1O[C@H](c2ccccc2)[C@H](c2ccccc2)N2[C@H]1[C@@H](C(=O)NC[C@H](O)c1ccccc1)[C@]1(C(=O)Nc3ccc(C#CC4=CCCCC4)cc31)[C@H]2c1ccc(OCCO)cc1` registered a composite z-score of 0.424.

With `Cc1ccc(S[C@]2(C(=O)NC(C)C)CC(=O)N(C3Cc4ccccc4C3)[C@@H]2c2ccc(CO)cc2)cc1`, the composite z-score was -1.2.

On to `Cc1ccc(S[C@]2(C(=O)NCCCN(C)C)CC(=O)N(Cc3ccccc3)[C@@H]2c2ccc(CO)cc2I)cc1`, for which the composite z-score was -0.855.

`COc1ccc([C@H]2C[C@H]3C(Br)=C[C@]2(OC)C(=O)[C@]32CO2)cc1` returned a composite z-score of 0.388.

With `COC(=O)[C@H]1[C@@H]2COc3ccccc3[C@H]2N[C@H]1C(=O)OC`, the composite z-score was 0.122.

Compound `C=CC[C@]1(C(N)=O)N=C(c2ccc(OCCCO)cc2)O[C@H]1c1ccccc1CN=[N+]=[N-]` returned a composite z-score of -0.63.

Regarding `CC(C)[Si](OCC[C@H]1O[C@]2(C(=O)N(Cc3ccccc3)c3ccccc32)[C@@H](C)[C@@H]1[Si](C)(C)O)(C(C)C)C(C)C`, the composite z-score was -0.0644.

Compound `CC(C)[Si](OCCCNS(=O)(=O)c1ccc(Br)cc1)(C(C)C)C(C)C` gave a composite z-score of 0.29.

Regarding `C=CCOC(=O)[C@@H]1[C@H]2C(=O)O[C@H](c3ccccc3)[C@H](c3ccccc3)N2[C@H](c2ccc(OCCOC(=O)[C@H]3C[C@H]4C(=O)N[C@@H](CCCCNC(C)=O)C(=O)N4[C@H]3c3ccc(O)cc3)cc2)[C@@]12C(=O)Nc1ccc(I)cc12`, the composite z-score turned out to be 1.15.

Regarding `C[C@]1(C(=O)NCCN2CCOCC2)c2ccccc2C(=O)N(Cc2ccccc2)[C@H]1c1ccc(CO)cc1`, the composite z-score was -0.479.

`C=CCN(C(=O)C1N(c2ccc(CCO)cc2)C(=O)C2C(C(=O)O)C3C=CC21O3)C(C)(C)C` (stereo unspecified) gave a composite z-score of -4.23.

In the case of `CCOC(=O)C[C@H]1[C@H](OC(=O)Cc2ccc3c(c2)OCO3)[C@@H](NC(=O)c2ccc3ccccc3c2)c2cc(OCCCO)ccc2N1C(=O)Cc1ccc(OC)cc1`, the composite z-score came out at 0.472.

For `COc1ccc([Si](C)(C)[C@H]2[C@H](CCO)O[C@@]3(C(=O)N(Cc4ccc(N5CCCCC5=O)cc4)c4ccccc43)[C@@H]2C)cc1`, the composite z-score was -0.0425.

`COc1cc(CO)cc(I)c1O[C@H]1C=C(C(=O)NCCO)C[C@@H](N(CC2CCCCC2)C(=O)c2cc3ccccc3oc2=O)[C@@H]1O` registered a composite z-score of 0.538.

The compound `COC(=O)C1=CC(c2ccc(CO)cc2)=CC(C2CC2)N(Cc2sc3ccccc3c2Cl)C=C1C(=O)OC` (stereo unspecified) yielded a composite z-score of 0.185.

The compound `CSCC[C@@H]1NC(=O)CC=C[C@@H](C)COC(=O)[C@H](CCSC)NC(=O)CC=C[C@@H](C)COC1=O` registered a composite z-score of 1.39.

Compound `COC(=O)[C@@]1(Cc2ccc(OC)cc2)[C@H]2c3cc(C(=O)N(C)C)n(CCc4ccc(OC)c(Br)c4)c3C[C@H]2CN1C(=O)c1ccccc1` yielded a composite z-score of -1.11.

`COCC(=C=CC[C@H](O)c1ccc(OCCO)cc1)C[C@H](O)c1ccccn1` had a composite z-score of -0.6.

`O=C(NCc1ccccc1)[C@@]1(Cc2ccccc2)COC(c2ccc(OCCCO)cc2)=N1` showed a composite z-score of -0.594.

As to `CO[C@@H]1COC(=O)[C@H](C)NC(=O)CC=C[C@@H](C)[C@H](OC)COC(=O)[C@H](C)NC(=O)CC=C[C@H]1C`, the composite z-score worked out at 1.16.

Turning to `CCCC=C(CCC)[C@@H](NS(=O)(=O)c1ccc(C(F)(F)F)cc1)c1ccc(-c2ccccc2)cc1`, the composite z-score is -0.386.

Consider `CC(C)(C)OC(=O)CC[C@]1(C(=O)N2CCCCC2)N=C(c2ccc(OCCCO)cc2)O[C@H]1c1ccccc1`, for which the composite z-score was 0.261.

In turn, `CC(=O)NCCCC[C@@H]1NC(=O)[C@@H]2C[C@H](C(=O)NCCCCCNC(=O)CS)[C@H](c3ccc(O)cc3)N2C1=O` showed a composite z-score of -0.13.

Compound `C=CCC(OC(C)=O)[C@@H]1[C@@H](N(Cc2ccc(-c3cccc(C(F)(F)F)c3)o2)C(=O)Cc2ccc(F)cc2)c2cc(OCCCO)ccc2N1C(=O)c1ccc(-c2ccccc2)cc1` (stereo partly specified) showed a composite z-score of -0.294.

As for `CO[C@]12C=C(Br)[C@@H](C[C@@H]1c1ccccc1)[C@@]1(CO1)C2=O`, the composite z-score worked out at 0.77.

`COCCOC(=O)N1C(=O)[C@@]2(c3cc(C#CCC(C(=O)OC)C(=O)OC)ccc31)[C@H](c1ccccc1OCCO)N1[C@H](c3ccccc3)[C@H](c3ccccc3)OC(=O)[C@H]1[C@@H]2C(=O)N1CCCCCCC1` showed a composite z-score of 1.27.

For `CCOC(=O)C1=CC[C@@H](c2ccccc2)N(S(=O)(=O)c2ccc(C)cc2)[C@H]1C`, the composite z-score is 0.416.

`O=C1c2ccccc2[C@](Cc2ccccc2I)(C(=O)NCC(F)(F)F)[C@H](c2ccc(CO)cc2)N1Cc1ccccc1C(F)(F)F` registered a composite z-score of -0.324.

These data come from PubChem BioAssay.
